Data on 12 compounds can be found in PubChem BioAssay AID493197 (Broad Institute, 2011).

Measured potencies and affinities stand elsewhere. Results filed as inconclusive are left out. Calls of active or inactive are those of the source. The rule behind the calls is not given here.

This assay is described as follows: growth inhibition of intracellular Trypanosoma cruzi, dose response, cell-based, plate reader, dry powder, set 3 (AID 493197). Particulars: intracellular Trypanosoma cruzi in host cells; series mostly up to 19.5 µM.
As for `COCCNC(=O)C1(C)CCCN(C(=O)c2ccc(OC)c(OC)c2)C1` (configuration not stated), the compound was called inactive. As for `CCCNC(=O)C1(C)CCN(C(=O)Cc2ccc(OC)c(OC)c2)C1` (configuration not stated), the compound was classed as inactive. As for `COCCNC(=O)C1(C)CCCN(C(=O)c2cc(OC)c(OC)c(OC)c2)C1` (configuration not stated), the entry is “inactive”. As for `CCCNC(=O)C1(C)CCCN(C(=O)Cc2ccc(OC)c(OC)c2)C1` (configuration not stated), the entry is “inactive”; as for `CCNC(=O)C1(C)CCN(C(=O)c2ccc(OC)c(OC)c2)C1` (configuration not stated), “inactive”; as for `CCCNC(=O)C1(C)CCCN(C(=O)c2ccc(OC(F)F)cc2)C1` (configuration not stated), “inactive”.

As for `COc1ccc(CCNC(=O)C2CCCCC2)cc1OC`, the result was inactive. Next, `COc1ccc(CN2CCC(C(=O)NC3CCCC3)CC2)cc1OC`: “inactive”; `CCNC(=O)C1(C)CCCN(C(=O)Cc2ccc(OC)c(OC)c2)C1` (configuration not stated): “inactive”; `COc1cc2c(cc1OC)C(C)N(CCC(N)=O)CC2` (configuration not stated): “inactive”. `COc1ccc(CCN2CC(C(=O)NCc3ccc(F)cc3)CC2=O)cc1OC` (configuration not stated): the outcome was inactive.

On to `CCNC(=O)C1CCCN(C(=O)c2cc(OC)c(OC)c(OC)c2)CC1` (configuration not stated), for which the compound was called inactive.
